The values below come from PubChem BioAssay (NCATS).

Results filed as inconclusive are left out. Unmarked numbers belong to inactive results. Activity calls are given as the source filed them. The call rests on the fitted dose curve; in most records, active means well fitted curve in the direction sought with a large enough effect; inconclusive means small, poorly fitted or top-dose-only effect, or another doubt; inactive means no such curve, though single readings can be large; an effect the other way counts as inactive or inconclusive.

In one assay the test system is Zika virus NS2B-NS3 protease. Kind of assay: Primary screen GU AMC qHTS for Zika virus inhibitors (AID 1347154).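 Further: 0% = no-inhibitor control and -100% = no-enzyme control; nearly all actives have a fitted effect of over 70% in size.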 Conditions: Zika NS2B-NS3 unlinked protease, AMC fluorogenic substrate; series mostly up to 54.1 µM; activity change, negative = inhibition: at the top concentration. Summed up: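 Fluorogenic AMC-substrate cleavage by noncovalent NS2B-NS3 protease complex (25 nM, pH 8.0 Tris buffer with Tween 20) followed for 15 minutes at room temperature (~20% conversion). Percent inhibition from ex340/em450 signal change, fitted by 4-parameter Hill equation.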
(In general: In qHTS, concentration-response curves come from the screen itself.)
On to `COC(=O)[C@@H](N)CCCN/C(N)=N/[N+](=O)[O-]`, for which the “activity change, negative = inhibition” value was 4.52%.
On the same count and under the same terms, the figure for `CC(=O)OCC1=C(C(=O)O)N2C(=O)[C@@H](N)[C@H]2SC1` is 2.84% [at 25.8 µM].
As to `CN1C(=O)COc2c(C(=O)NC3CN4CCC3CC4)cc(Cl)cc21` (configuration not stated), the Potency result was “inactive”.
Still for that read-out and setting: the result for `CCC1(c2ccc(N)cc2)CCC(=O)NC1=O` (configuration not stated) reads “inactive”.
In the case of `O=C(N/N=C/c1ccc([N+](=O)[O-])o1)c1cc([N+](=O)[O-])cc([N+](=O)[O-])c1O`, the “activity change, negative = inhibition” value is -16.7%.
Still for that read-out and setting: the figure for `CC(C)(C)c1ccc(O)cc1` is 0.793%; for `C=C(C)[C@H]1CN[C@H](C(=O)O)[C@H]1CC(=O)O` it is 0.306%.

The next assay concerns Zika virus NS2B-NS3 protease (unlinked complex). Put plainly: Primary screen GU Rhodamine qHTS for Zika virus inhibitors: Unlinked NS2B-NS3 protease assay (AID 1347159). Further: on the % scale 0 is the no-effect control and ±100 the full control effect; nearly all actives have a fitted effect of over 60% in size. Conditions: Recombinant ZIKV NS2B-NS3 protease, Rhodamine110 substrate fluorescence; series mostly up to 107 µM; activity change, negative = inhibition: at the top concentration. In short, it runs like this:
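Percent inhibition came from the 15-min rise in Rhodamine110 fluorescence (1.5 microM substrate, ~15% conversion), normalized to no-inhibitor and no-enzyme wells and Hill-fitted. Unlinked protease, 25 nM, pH 8.0 Tris buffer; compounds up to 114 microM, 15-min preincubation.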
Regarding `C=CCN1C[C@H](C)N([C@H](c2ccc(C(=O)N(CC)CC)cc2)c2cccc(OC)c2)C[C@H]1C`, the activity change, negative = inhibition is -8.84% [at 19.1 µM].
The same measure, in the same setting: the result for `CC(C)N(CCC(C(N)=O)(c1ccccc1)c1ccccn1)C(C)C` (configuration not stated) reads 24.3%; that for `CC(NC(C)(C)C)C(=O)c1cccc(Cl)c1` (configuration not stated), 7.97%; that for `CC(=O)OCC1=C(C(=O)O)N2C(=O)[C@@H](N)[C@H]2SC1`, -2.88%.

For another assay, the system named is Zika virus NS2B-NS3 protease (linked construct). Put plainly: Primary screen NINDS Rhodamine qHTS for Zika virus inhibitors (AID 1347160). Further: nearly all actives have a fitted effect of over 55% in size. On activity change, negative = inhibition: on the % scale 0 is the no-effect control and ±100 the full control effect. The settings on record: purified NS2B-NS3 protease, Rhodamine110 substrate fluorescence; series mostly up to 57.1 µM; activity change, negative = inhibition: at the top concentration. The text has this:
Avindra Nath, Ph.D., National Institute of Neurological Disorders and Stroke (NINDS), Bethesda, MD
Radhakrishnan Padmanabhan, Ph.D., Georgetown University (GU), Washington D.C.
Zika Virus causes congenital defects, including microcephaly and is associated with Guillain-Barre syndrome, eningoencephalitis and myelitis in infected adult. […] Using a target-based approach, we hope to establish a screening paradigm to uncover novel, cell-active NS2B-NS3 protease (Zika Virus) specific inhibitors from NCATS' collection of small molecules using qHTS.
Four assay panel was created to identify potential Zika Virus inhibitors. Namely, (1) GU unlinked NS2B-NS3 AMC tagged protease qHTS, (2) GU unlinked NS2B-NS3 Rhodamine tagged protease qHTS, (3) NINDS linked NS2B-NS3 AMC tagged protease qHTS, (4) NINDS linked NS2B-NS3 Rhodamine tagged protease qHTS. Active compounds were re-acquired and re-screened to confirm inhibition. Inhibitors were further screened against various confirmatory and counterscreens in dose response format.
Early Translation Branch (ETB)
National Center for Advancing Translational Sciences (NCATS), Rockville, MD
National Institute of Health (NIH), Bethesda, Maryland
For the linked assay, Nath lab (NINDS) provided the purified linked NS2B-NS3 protease which is consists of hydrophilic domain of NS2B linked to the NS3 protease domain by a flexible (-[…]-) linker. Control compound aprotinin is obtained from Thermo Scientific (#78432; Waltham, Massachusetts). Rhodamine110 substrate ([N-Cbz]-Nle-Lys-Arg-Arg-Rhod110-Arg-Arg-Lys-Nle-[N-Cbz]) was purchased from either Genscript or Bachem.
1536-well Protease (Rhodamine110 Substrate) Assay:
Briefly, 3 microL of enzyme (25 nM final concentration), in assay buffer (10 mM Tris-HCl pH 8.0 with 0.01% Tween 20) were dispensed into a 1,536-well solid-bottom black plate (Greiner Bio One, Monroe, NC). Twenty-three nL of compounds (final concentration range 7.28 nM to 114 microM) or control Aprotinin (final concentration range 3.47 nM to 114 microM) were transferred via Wako Pin-tool (Wako Automation, Richmond, VA). Samples were incubated (room temperature, protected from light) for 15 minutes followed by a 1 microL Rhodamine110 substrate addition (1.5 microM final concentration). Plates were then immediately read on a ViewLux High-throughput CCD imager (PerkinElmer, Waltham, MA) equipped with FITC fluorescence optics (480(20) nm excitation, 540(25) nm emission), then incubated (room temperature, protected from light) for 15 minutes (~15% conversion). The change in fluorescence intensity over the 15-minute reaction period was normalized against no-inhibitor and no-enzyme controls and the resulting percent inhibition data were fitted to a 4-parameter Hill equation. Aprotinin was used as intraplate control.
Take `C=CCN1C[C@H](C)N([C@H](c2ccc(C(=O)N(CC)CC)cc2)c2cccc(OC)c2)C[C@H]1C`: the activity change, negative = inhibition was 6.42% [at 10.7 µM].
The same measure, in the same setting: the result for `CC(C)N(CCC(C(N)=O)(c1ccccc1)c1ccccn1)C(C)C` (configuration not stated) reads 72.8%.
Regarding `CC(NC(C)(C)C)C(=O)c1cccc(Cl)c1` (configuration not stated), the outcome was inactive.
Regarding `NCCc1ccc(O)cc1`, the “activity change, negative = inhibition” value was 39% [at 227 µM].
On the same count and under the same terms, the figure for `C[C@]12CC[C@@H]3c4ccc(OC(=O)N(CCCl)CCCl)cc4CC[C@H]3[C@@H]1CC[C@@H]2OP(=O)(O)O` is -23.9%.

Test system in the next assay: not listed separately
Kind of assay: Confirmatory screen NINDS Rhodamine qHTS for Zika virus inhibitors (AID 1347161). Further: potency means the concentration at half of the fitted maximal effect; nearly all actives have a fitted effect of over 60% in size. Conditions: purified enzyme assay, Rhodamine110 substrate fluorescence, 15 min. Summed up:
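Each compound, titrated, sat 15 min with 25 nM linked protease before 1.5 microM Rhodamine110 substrate went in. Fluorescence gain over the next 15 min, in pH 8.0 Tris with Tween 20, gave Hill-fitted curves.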
For `C[C@]12CC[C@@H]3c4ccc(OC(=O)N(CCCl)CCCl)cc4CC[C@H]3[C@@H]1CC[C@@H]2O`, the Potency is 1.97 µM (active).
Still for that read-out and setting: the figure for `O=C(Nc1ccc(Br)cc1)c1cc(Br)cc(Br)c1O` is 3.12 µM (active); for `O=c1c(C2CC(c3ccc(-c4ccc(Br)cc4)cc3)Cc3ccccc32)c(O)sc2ccccc12` (configuration not stated) it is 2.2 µM (active).
As for `CC(=O)OCC1=C(C(=O)O)N2C(=O)[C@@H](N)[C@H]2SC1`, the Potency is 24.8 µM (active).
Same read-out and setting: the result for `O=C1OC(c2ccc(O)c(S(=O)(=O)O)c2)(c2ccc(O)c(S(=O)(=O)O)c2)c2c(Br)c(Br)c(Br)c(Br)c21` reads 2.51 µM (active).

The test system of the next assay is Zika virus NS2B-NS3 protease (linked). Kind of assay: 384 well plate NINDS AMC confirmatory qHTS for Zika virus inhibitors (AID 1347163). Further: nearly all actives have a fitted effect of over 50% in size. Further: potency means the concentration at half of the fitted maximal effect.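 On activity change, negative = inhibition: linked protease at 5 30 or 60 nM final depending on run; fluorescence of AMC released from Ac-VKTGKR-AMC peptide cleaved by the protease; top concentration of the series differs between compounds; 0% = no-inhibitor control and -100% = no-enzyme control.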 The settings on record: Recombinant NS2B-NS3 protease, Ac-VKTGKR-AMC fluorescence; series mostly up to 1 mM; activity change, negative = inhibition: at the top concentration. The text has this: Description: Assay Submitters (PI): Avindra Nath, Ph.D., National Institute of Neurological Disorders and Stroke (NINDS), Bethesda, MD Radhakrishnan Padmanabhan, Ph.D., Georgetown University (GU), Washington D.C. Zika Virus causes congenital defects, including microcephaly and is associated with Guillain-Barre syndrome, eningoencephalitis and myelitis in infected adult. […] Using a target-based approach, we hope to establish a screening paradigm to uncover novel, cell-active NS2B-NS3 protease (Zika Virus) specific inhibitors from NCATS' collection of small molecules using qHTS. […] Four assay panel was created to identify potential Zika Virus inhibitors. Namely, (1) GU unlinked NS2B-NS3 AMC tagged protease qHTS, (2) GU unlinked NS2B-NS3 Rhodamine tagged protease qHTS, (3) NINDS linked NS2B-NS3 AMC tagged protease qHTS, (4) NINDS linked NS2B-NS3 Rhodamine tagged protease qHTS. Active compounds are validated using a secondary assay in 384 well plate format. Early Translation Branch (ETB) National Center for Advancing Translational Sciences (NCATS), Rockville, MD National Institute of Health (NIH), Bethesda, Maryland
384-well NINDS AMC Assay The protease was diluted to 7.5 nM, 40.9 nM, or 82 nM in assay buffer and dispensed into a 96-well PCR plate (Applied Biosystems); 20 or 22 microL was transferred to a black 384-well assay plate (final protease concentration of 5 nM, 30 nM, or 60 nM, respectively). Compounds (3 microL, 1 microM - 10 mM, DMSO) were diluted and transferred to the assay plate (final concentrations ranged from 100 nM to 1 mM). Compounds were incubated with protease for ~15 minutes. The substrate, Ac-VKTGKR-AMC (Genscript), was dissolved in DMSO to a concentration of 6 mM and further diluted into assay buffer to a working concentration of 180 microM, then dispensed into a 384-well preparation plate (Eppendorf). […] After 25 minutes, the fluorescence intensity (excitation: 355 nm, emission: 460 nm) was measured and normalized to no-enzyme and no-inhibitor controls. […]
In the case of `O=C(Nc1ccc(Br)cc1)c1cc(Br)cc(Br)c1O`, the “activity change, negative = inhibition” value is 422%.
For the compound `O=c1c(C2CC(c3ccc(-c4ccc(Br)cc4)cc3)Cc3ccccc32)c(O)sc2ccccc12` (configuration not stated), the Potency was 11.2 µM (active).
The same measure, in the same setting: the result for `O=C1OC(c2ccc(O)c(S(=O)(=O)O)c2)(c2ccc(O)c(S(=O)(=O)O)c2)c2c(Br)c(Br)c(Br)c(Br)c21` reads 112 µM (active).

A further assay concerns Zika virus NS2B-NS3 protease (linked construct). Put plainly: 384 well plate NINDS Rhodamine confirmatory qHTS for Zika virus inhibitors (AID 1347164). Further: potency means the concentration at half of the fitted maximal effect; nearly all actives have a fitted effect of over 65% in size. The settings on record: rhodamine-110 peptide substrate fluorescence. Summed up: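 Linked protease at a final 5 nM, 30 nM or 60 nM was preincubated ~15 min with compounds, then given 10 microM Ac-LKRR-Rhodamine 110. Fluorescence (ex 485/em 538 nm) after 25 min in the dark at room temperature.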
As to `C[C@]12CC[C@@H]3c4ccc(OC(=O)N(CCCl)CCCl)cc4CC[C@H]3[C@@H]1CC[C@@H]2O`, the Potency is 39.8 µM (active).
The same measure, in the same setting: the figure for `O=C(Nc1ccc(Br)cc1)c1cc(Br)cc(Br)c1O` is 44.7 µM (active); for `O=c1c(C2CC(c3ccc(-c4ccc(Br)cc4)cc3)Cc3ccccc32)c(O)sc2ccccc12` (configuration not stated) it is 17.8 µM (active).
